Here are results for 40 molecules from PubChem BioAssay (EPA / NIEHS).

Values joined by “and” are separate entries in the source; they are usually repeats but may differ in a detail not shown here. Identical values can stand only once. Records with an inconclusive call do not appear. Active and inactive are the calls of the source. Rule for the calls: active = hit-call score of the fitted dose curve at least 0.9, where 1 is the maximum; inconclusive = response in the unintended direction; inactive = score below 0.9.

Sequence of human MET Proto-Oncogene, Receptor Tyrosine Kinase (MET), MET (gene 4233) (P08581 whole entry, looked up): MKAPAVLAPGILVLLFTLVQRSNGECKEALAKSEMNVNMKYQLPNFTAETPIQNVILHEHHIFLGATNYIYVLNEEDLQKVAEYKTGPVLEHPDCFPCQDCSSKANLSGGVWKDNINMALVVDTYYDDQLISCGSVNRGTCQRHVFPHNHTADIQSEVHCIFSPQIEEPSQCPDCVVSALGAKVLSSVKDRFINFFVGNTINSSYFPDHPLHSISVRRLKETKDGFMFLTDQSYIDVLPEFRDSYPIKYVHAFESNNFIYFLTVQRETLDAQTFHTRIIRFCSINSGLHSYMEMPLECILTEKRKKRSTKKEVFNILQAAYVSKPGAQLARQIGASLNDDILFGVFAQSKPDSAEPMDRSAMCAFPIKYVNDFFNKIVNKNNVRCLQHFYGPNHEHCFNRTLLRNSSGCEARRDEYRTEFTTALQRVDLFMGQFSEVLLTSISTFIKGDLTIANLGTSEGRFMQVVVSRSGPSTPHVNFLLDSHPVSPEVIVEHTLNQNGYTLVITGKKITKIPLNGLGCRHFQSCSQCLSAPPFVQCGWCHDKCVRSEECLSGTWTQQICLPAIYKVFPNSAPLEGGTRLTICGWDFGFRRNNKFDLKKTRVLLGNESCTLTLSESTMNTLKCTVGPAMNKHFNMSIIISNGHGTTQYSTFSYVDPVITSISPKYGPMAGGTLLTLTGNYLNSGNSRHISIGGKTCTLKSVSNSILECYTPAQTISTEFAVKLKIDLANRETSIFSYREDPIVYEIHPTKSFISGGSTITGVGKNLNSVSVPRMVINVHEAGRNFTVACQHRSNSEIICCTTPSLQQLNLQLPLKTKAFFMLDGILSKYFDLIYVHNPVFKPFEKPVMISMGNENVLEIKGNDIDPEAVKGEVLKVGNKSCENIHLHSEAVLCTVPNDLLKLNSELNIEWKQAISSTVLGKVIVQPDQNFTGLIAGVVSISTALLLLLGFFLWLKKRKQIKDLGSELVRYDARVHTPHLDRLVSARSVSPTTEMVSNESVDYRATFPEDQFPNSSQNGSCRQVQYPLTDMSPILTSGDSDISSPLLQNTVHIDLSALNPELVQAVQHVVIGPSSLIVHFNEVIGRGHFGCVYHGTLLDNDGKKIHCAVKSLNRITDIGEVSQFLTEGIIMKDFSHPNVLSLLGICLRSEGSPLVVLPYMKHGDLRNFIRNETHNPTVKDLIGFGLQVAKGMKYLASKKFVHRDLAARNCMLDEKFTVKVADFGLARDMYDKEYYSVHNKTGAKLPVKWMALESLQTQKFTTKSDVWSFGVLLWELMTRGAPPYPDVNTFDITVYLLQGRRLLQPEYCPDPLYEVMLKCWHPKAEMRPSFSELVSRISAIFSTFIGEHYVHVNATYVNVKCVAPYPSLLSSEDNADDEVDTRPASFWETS

The target in this assay is human MET Proto-Oncogene, Receptor Tyrosine Kinase (MET), MET (gene 4233) (UniProt P08581). Briefly: NVS_ENZ_hMet: NovaScreen (NVS) Enzymatic Assay for human MET Proto-Oncogene, Receptor Tyrosine Kinase (MET) (AID 2283180). As to the method:
NVS_ENZ_hMet is a biochemical, single-readout assay that uses extracted gene-proteins in a cell-free assay. Measurements were taken 1 hour after chemical dosing in a 384-well plate.NVS_ENZ_hMet is one of one assay component(s) measured or calculated from the NVS_ENZ_hMet assay. It is designed to make measurements of enzyme activity, a form of enzyme reporter, as detected with fluorescence intensity signals by Fluorescence and electrophoretic mobility shift technology.Data from the assay component NVS_ENZ_hMet was analyzed into 1 assay endpoint. This assay endpoint, NVS_ENZ_hMet, was analyzed in the positive analysis fitting direction relative to DMSO as the negative control and baseline of activity. Using a type of enzyme reporter, loss-of-signal activity can be used to understand changes in the enzymatic activity as they relate to the gene MET. Furthermore, this assay endpoint can be referred to as a primary readout, because this assay has produced multiple assay endpoints where this one serves a enzymatic activity function. To generalize the intended target to other relatable targets, this assay endpoint is annotated to the kinase intended target family, where the subfamily is receptor tyrosine kinase.
Binding assays used specific radioligands (tritiated, iodinated) with non-radioactive competitive displacement ligands in agonist or antagonist protocols (as indicated) and various reference compounds and inhibitors to titrate specific binding to receptors and transporters. Most enzyme assays (CYPs, kinases, phosphatases, proteases, HDACs) used recombinant protein and specific substrates (fluorescence mostly, some colorimetric and radioactive) and inhibitors, followed by a biochemical separation of substrate and product. All assays for the biochemical HTS were initially run in duplicate at a single concentration (10 uM for CYP450 assays and 25 uM for all others). Assay-chemical combinations meeting a pre-defined threshold (e.g., 30% inhibition and other criteria defined below) were then run in singleton concentration-response format with maximum concentration of 20 uM for CYPs and 50 uM for all others. Each assay was run with positive and negative controls, and concurrent controls on every plate. The follow-up (secondary) screen tested active chemical-pairs in concentration series, as well as a few additional assays not tested in the primary screen, some selected negative inactives, and several cases re-run in the concentration series for confirmatory purposes.
As for `O=C(O)Cc1cc(I)c(Oc2cc(I)c(O)c(I)c2)c(I)c1`, the AC50 was 26.7 µM (active).
`Fc1ccccc1[C@@H](F)COC1CCC(Nc2ncnc3[nH]ncc23)CC1` (stereo not given in full): the molecule was called inactive.
`CN(C)c1ccc(N=NS(=O)(=O)O)cc1`: the result was inactive.
For `O=C(O)c1ccc2c(c1)nc(C(=O)NC1CCN(C3CC3)CC1)n2Cc1cc(-c2ccc(Cl)s2)on1`, the outcome was inactive.
Turning to `N#CCCCCC#N`, the molecule was called inactive.
With `CC(=O)Oc1ccccc1C(=O)O`, the molecule was classed as inactive.
On the same count and under the same terms, the entry for `CCc1nc(N)nc(N)c1-c1ccc(Cl)cc1` is “inactive”.
Consider `CCN(CC)C(=O)c1cc(S(=O)(=O)Cc2ccccc2)c(N2CCC(c3ccccc3)CC2)cc1N(CC)CCN(C)C`, for which the molecule was called inactive.
Same read-out and setting: the value for `O=C(Oc1ccccc1)c1cccc(C(=O)Oc2ccccc2)c1` was “inactive”.
Turning to `CCCCCCCCCCCCc1ccccc1S(=O)(=O)O`, the half-maximal activity concentration (AC50) is 26.2 µM (active).
Consider `NCCO`, for which the molecule was classed as inactive.
The same measure, in the same setting: the entry for `N[C@@H](Cc1cc(I)c(Oc2ccc(O)c(I)c2)c(I)c1)C(=O)O` is “inactive”.
For `Nc1ccccc1N`, the concentration at half-maximal activity (AC50) is 32.2 µM (active).
On to `O=C(O)c1cc(N=Nc2ccc(S(=O)(=O)Nc3ccccn3)cc2)ccc1O`, for which the result was inactive.
For `Cc1nc(-c2ccccn2)ncc1C(=O)Nn1cc(C)c2cc(F)ccc21`, the result was inactive.
Take `CCCCCCCCCCCCCCOS(=O)(=O)O`: the AC50 is 18.5 µM (active).
For `CCN(CC)CCNc1ccc(CNC=O)c2sc3ccc(OC)cc3c(=O)c12`, the outcome was inactive.
For `O=c1[nH]cnc2c1ncn2[C@H]1CC[C@@H](CO)O1`, the molecule was classed as inactive.
The same measure, in the same setting: the value for `c1ccc2ccccc2c1` was “inactive”; that for `CC(C)CCCCCCc1ccc(O)cc1` was “inactive”.
Turning to `O=C(c1ccccc1)c1ccccc1`, the call was inactive.
Turning to `CCN(Cc1cccnc1)C(=O)c1cccc(Cl)c1[C@]1(C)C(=O)N(Cc2ccc(OC)cc2OC)c2ccc(Cl)cc21`, the outcome was inactive.
Turning to `CCCC(CCC)C(=O)O`, the result was inactive.
Take `O=C(NO)C1(NS(=O)(=O)c2ccc(Oc3ccc(F)cc3)cc2)CCOCC1`: the molecule was called inactive.
Same read-out and setting: the value for `O=C1NC(=O)C(c2ccccc2)(c2ccccc2)N1` was “inactive”.
Still for that read-out and setting: the value for `Cc1ncc([C@@H](CCCCCCc2ccc3c(n2)NCCC3)CC(=O)O)cn1` was “inactive”; that for `CC(C)=CCC/C(C)=C/CO` was “inactive”.
On the same count and under the same terms, the entry for `COc1ccc(S(=O)(=O)N2C(=O)[C@@](c3ccccc3OC)(N3C[C@H](O)C[C@H]3C(=O)N(C)C)c3cc(Cl)ccc32)c(OC)c1` is “inactive”; for `CCCCc1ccc2c(n1)[C@@H](c1ccc(OC)cc1C[C@H](C)C(=O)O)[C@H](C(=O)O)[C@H]2c1ccc2c(c1)OCO2` it is “inactive”; for `OCC(CO)n1cnc(-c2ccc(F)cc2)c1-c1ccnc(Oc2ccccc2)n1` it is “inactive”.
`COCC(C)OCC(C)O` (stereo not given): the outcome was inactive.
On to `Cc1ccc(N)cc1O`, for which the molecule was called inactive.
As for `S=C(S)NCCNC(=S)S.[Mn+2].[S-]C([S-])=NCCN=C([S-])[S-].[Zn+2]`, the AC50 was 11 µM (active) and 4.32 µM (active) and 18.9 µM (active).
Regarding `FC(F)(F)C(F)(F)C(F)(F)C(F)(F)C(F)(F)C(F)(F)CCI`, the molecule was classed as inactive.
Still for that read-out and setting: the entry for `CC/C(=C(\c1ccccc1)c1ccc(OCCN(C)C)cc1)c1ccccc1` is “inactive”.
Regarding `S=C([S-])NCCNC(=S)[S-].[Mn+2]`, the AC50 was 20.5 µM (active).
Consider `COc1cc(C(=O)NC2CCN(C)CC2)ccc1Nc1ncc2c(n1)N(C1CCCC1)CC(F)(F)C(=O)N2C`, for which the result was inactive.
On the same count and under the same terms, the value for `CCCOC(=O)c1cc(O)c(O)c(O)c1` was “inactive”; that for `O=C(O)c1cccc(Oc2ccccc2)c1` was “inactive”; that for `COc1ccc(OC(F)(F)F)cc1CN[C@H]1CCCN[C@H]1c1ccccc1` was “inactive”.
